The target in test [1] is Progesterone receptor (Homo sapiens) (UniProt P06401). The test is described as follows: qHTS assay to identify small molecule antagonists of the progesterone receptor (PR) signaling pathway (AID 1346795; active = well fitted inhibition curve with a large enough effect in the signal ratio in the repeat runs, not every such curve was filed as active; the % refers to the signal ratio; note: potency is the fitted concentration of half-maximal effect). In outline: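 Inhibition of R5020-induced (1 nM final) beta-lactamase reporter signal in PR-UAS-bla HEK293T cells was scored by FRET fluorescence after overnight (16 hr) compound treatment.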

A short description of test [2]: qHTS assay to identify small molecule antagonists of the progesterone receptor (PR) signaling pathway - cell viability counter screen (AID 1346798). Note: nearly all actives have a fitted effect of over 50% in size. Note: potency is the fitted concentration of half-maximal effect. In outline:
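ATP content as viability readout: CellTiter-Glo luminescence, 30 min room temperature, in PR-UAS-bla HEK293T cells after 16 hr compound/R5020 treatment at 37C and 5% CO2.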
In general terms: Quantitative high-throughput screening tests each substance at several concentrations.

A short description of test [3]: qHTS assay to identify small molecule agonists of the progesterone receptor (PR) signaling pathway - cell viability counter screen (AID 1346799; calls by dose curve; note: nearly all actives have a fitted effect of over 45% in size; note: potency is the fitted concentration of half-maximal effect). In outline:
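Cytotoxicity in PR-bla HEK293T cells: 16 h compound, 37C; CellTiter-Glo added post-FRET read; luminescence after 30 min RT.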

A short description of test [4]: qHTS assay to identify small molecule antagonists of the TGF-beta/Smad signaling pathway - cell viability counter screen (AID 1346824). Note: nearly all actives have a fitted effect of over 50% in size. In outline:
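SBE-bla HEK 293T cells, incubated overnight, then compound plus 0.25 ng/mL TGF-beta1 (stock added) for 5 hr at 37 C. Viability was read in the same wells by CellTiter-Glo luminescence after 30 min at room temperature.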

Test [5] is described as follows: qHTS assay to identify small molecule agonists of the TGF-beta/Smad signaling pathway - cell viability counter screen (AID 1346829). Note: top concentration of the series differs between compounds; nearly all actives have a fitted effect of over 45% in size. In outline: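 HEK 293T SBE-bla line, 5 hr compound exposure at 37 C, multiplexed CellTiter-Glo viability read by luminescence.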
Test [6] deals with Thyrotropin-releasing hormone receptor (Homo sapiens) (UniProt P34981). As to the kind of experiment: qHTS assay to identify small molecule agonists of the thyrotropin-releasing hormone receptor (TRHR) signaling pathway (AID 1346891; calls by dose curve;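 note: HEK293 cells expressing TRHR with calcium dye readout; series mostly up to about 58 µM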). In outline:
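In 1536-format, 1500 TRHR-Hek293 cells per well grew 18 h, took up calcium dye for 2 h at 37 °C, received compound, and were read kinetically; 15-point titrations, triplicates.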

Test [7] is described as follows: Caspase-3/7 induction in HepG2 cells by small molecules, qHTS assay (AID 1346978). Note: nearly all actives have a fitted effect of over 15% in size. Note: potency is the fitted concentration of half-maximal effect. In outline: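 Wild-type HepG2 cells, 2,000/well, settled 5 hr at 37 C and 5% CO2, then compound-treated for 17 hr; caspase-3/7 activity read by luminescent Caspase-Glo 3/7 after 30 min at room temperature.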
Test [8] in a line: Human pregnane X receptor (PXR) small molecule agonists, qHTS cell viability counter screen (AID 1346977). Note: nearly all actives have a fitted effect of over 50% in size. Note: potency is the fitted concentration of half-maximal effect. In outline: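 Readout is CellTiter-Fluor fluorescence from PXR-Luc HepG2 cells. Plated cells rested 5hr, then were treated with compounds for 24hr at 37C and 5% CO2, with reagent present during the last hour.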
A short description of test [9]: qHTS assay to identify small molecule agonists of the TGF-beta/Smad signaling pathway (AID 1346859; active = well fitted activation curve with a large enough effect in the signal ratio in the repeat runs, not every such curve was filed as active; the % refers to the signal ratio; note: series mostly up to about 77 µM). In outline: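 Stable Smad binding element-beta-lactamase HEK 293T cells; 5 hr compound exposure at 37 C under 5% CO2; 2 hr room-temperature substrate step; fluorescence excited at 405 nm, collected at 460 nm and 530 nm.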
Test [10] concerns the target Thyrotropin-releasing hormone receptor (Homo sapiens) (UniProt P34981). The test is described as follows: qHTS assay to identify small molecule antagonists of the thyrotropin-releasing hormone receptor (TRHR) signaling pathway (AID 1346877; active = well fitted inhibition curve with a large enough effect in the repeat runs, not every such curve was filed as active; note: series mostly up to about 51 µM). In outline: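 Screening used HEK293 cells engineered with TRHR, with a brief 5 min room-temperature compound exposure preceding addition of TRH to 1 nM. The read-out was kinetic calcium-dye fluorescence, concentration-response from 15 doses in triplicate.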

SMILES strings stand for the structures. Values without a mark were called inactive. Records with an inconclusive call do not appear. The source made the active and inactive calls. Unless noted, calls come from the whole dose curve; as a rule, active = well fitted curve in the direction sought with a large enough effect in the repeat runs; inconclusive = weak or mixed curves; inactive = no such curve, though single readings can be large; an effect the other way counts as inactive or inconclusive.

The text below walks through data of PubChem BioAssay (Tox21).

Chain of Thyrotropin-releasing hormone receptor (Homo sapiens) (P34981 whole entry, looked up): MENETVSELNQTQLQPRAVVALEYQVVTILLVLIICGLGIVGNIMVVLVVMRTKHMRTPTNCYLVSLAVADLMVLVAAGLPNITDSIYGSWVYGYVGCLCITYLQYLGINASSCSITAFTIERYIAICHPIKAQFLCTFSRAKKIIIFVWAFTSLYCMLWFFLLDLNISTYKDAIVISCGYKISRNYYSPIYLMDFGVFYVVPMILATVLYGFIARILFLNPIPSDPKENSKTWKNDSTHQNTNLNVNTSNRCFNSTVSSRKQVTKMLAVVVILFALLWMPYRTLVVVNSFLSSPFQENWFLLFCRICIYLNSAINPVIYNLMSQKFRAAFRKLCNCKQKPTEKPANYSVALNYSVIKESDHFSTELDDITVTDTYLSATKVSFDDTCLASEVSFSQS
Chain of Progesterone receptor (Homo sapiens) (P06401 whole entry, looked up): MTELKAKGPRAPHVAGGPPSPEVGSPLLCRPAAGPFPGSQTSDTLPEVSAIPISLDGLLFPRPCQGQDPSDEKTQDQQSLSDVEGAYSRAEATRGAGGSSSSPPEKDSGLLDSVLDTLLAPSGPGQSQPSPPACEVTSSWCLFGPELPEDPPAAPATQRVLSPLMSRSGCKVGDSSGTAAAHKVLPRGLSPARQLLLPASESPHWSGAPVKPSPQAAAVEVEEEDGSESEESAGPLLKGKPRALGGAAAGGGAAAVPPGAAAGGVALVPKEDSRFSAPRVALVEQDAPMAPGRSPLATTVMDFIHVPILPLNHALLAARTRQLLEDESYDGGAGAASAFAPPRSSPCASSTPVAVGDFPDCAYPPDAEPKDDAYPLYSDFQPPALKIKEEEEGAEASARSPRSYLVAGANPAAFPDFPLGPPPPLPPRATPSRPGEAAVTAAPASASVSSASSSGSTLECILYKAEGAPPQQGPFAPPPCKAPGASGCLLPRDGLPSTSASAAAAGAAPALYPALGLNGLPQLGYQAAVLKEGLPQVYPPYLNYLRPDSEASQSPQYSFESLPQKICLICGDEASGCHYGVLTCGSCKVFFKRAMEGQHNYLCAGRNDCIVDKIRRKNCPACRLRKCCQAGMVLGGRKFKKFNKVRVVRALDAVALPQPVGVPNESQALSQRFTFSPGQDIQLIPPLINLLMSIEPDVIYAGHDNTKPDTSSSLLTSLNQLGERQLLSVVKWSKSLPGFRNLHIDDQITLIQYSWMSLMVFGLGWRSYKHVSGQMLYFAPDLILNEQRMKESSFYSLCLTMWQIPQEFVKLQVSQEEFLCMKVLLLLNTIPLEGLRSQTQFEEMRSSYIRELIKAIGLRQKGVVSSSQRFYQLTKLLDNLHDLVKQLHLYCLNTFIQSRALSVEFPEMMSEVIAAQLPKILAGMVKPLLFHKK

Take `CCCCCCOc1ccc(O)cc1`: the Potency in test [1] was 13.7 µM (active). The Potency entry in [2], in test [3], in test [4], in test [5], in test [6] and in [7] was “inactive” in each case.

Regarding `CC(COC(=O)c1ccccc1)OC(=O)c1ccccc1` (stereo unspecified), the Potency result in [1], in [2], in test [3], in [4], in [5] and in test [8] was “inactive” each time. The Potency entry in [7] is “inactive”.

As to `CCOC(=O)CN`, the Potency result in test [1], in test [2], in [3], in test [4], in test [5] and in [9] was “inactive” throughout. The Potency entry in test [8] and in [7] was “inactive” throughout.

With `CCCCCCCC/C=C\CCCCCCCC(=O)N(C)CC(=O)O`, the Potency in test [1] was 24.3 µM (active); in test [2] it was 68.6 µM (active); in [3], 68.6 µM (active). For the same compound, the Potency entry in test [4], in [5], in test [10], in [6], in [8] and in test [7] was “inactive” each time.

Take `NCCCC(O)(P(=O)(O)O)P(=O)(O)O`: the Potency result in [1], in [2], in [3], in [4], in [5] and in test [10] was “inactive” each time. Moreover, the Potency entry in test [6] and in test [7] was “inactive” throughout.

For `Brc1ccccn1`, the Potency entry in test [1], in test [2], in test [3], in [4], in test [5] and in [10] was “inactive” throughout. Also, the Potency entry in [6], in [8] and in test [7] was “inactive” each time.

As for `O=C1OC(=O)c2cccc3cccc1c23`, the Potency entry in [1], in [2], in [3], in [4], in [5] and in test [10] was “inactive” throughout. Further, the Potency entry in test [6], in test [8] and in test [7] was “inactive” in each case.

On to `OCCN1CN(CCO)CN(CCO)C1`, for which the Potency entry in test [1], in [2], in test [3], in test [4], in [5] and in test [10] was “inactive” each time. In addition, the Potency result in [6], in test [8] and in test [7] was “inactive” each time.

As to `[O]=[Zr]`, the Potency result in test [1], in [2], in [3], in [4], in test [9] and in test [10] was “inactive” throughout. For the same compound, the Potency result in test [6], in test [8] and in test [7] was “inactive” in each case.

In the case of `SCCCCCCCCS`, the Potency result in test [1], in [2], in [3], in [4], in test [5] and in test [10] was “inactive” throughout. Further, the Potency result in [6], in [8] and in test [7] was “inactive” throughout.

In the case of `O=Cc1ccc(F)cc1`, the Potency entry in [1], in [2], in test [3], in test [4], in test [9] and in test [10] was “inactive” each time. The Potency result in test [6], in test [8] and in test [7] was “inactive” throughout.

Turning to `CCOC(/C=C(\C)CCC=C(C)C)OCC`, the Potency entry in [1], in [2], in test [3], in test [4], in test [5] and in test [6] was “inactive” in each case. Further, in [7], the Potency entry was “inactive”.

Turning to `O[C@@H](c1cc(C(F)(F)F)nc2c(C(F)(F)F)cccc12)[C@H]1CCCCN1`, the Potency was 23.7 µM (active) in test [1]; 26.6 µM (active) in test [2]; 26.6 µM (active) in [3]; 26.6 µM (active) in test [8]; 26.6 µM (active) in test [7]. Also, the Potency result in test [5], in test [9] and in [10] was “inactive” in each case.

On to `c1cc[nH]c1`, for which the Potency result in test [1], in [2], in test [3], in test [4], in test [5] and in test [10] was “inactive” throughout. The Potency result in [6], in [8] and in [7] was “inactive” each time.

In the case of `c1ccc(Sc2ccccc2)cc1`, the Potency result in [1], in test [2], in test [3], in test [4], in [5] and in test [8] was “inactive” throughout. The Potency entry in [7] is “inactive”.

Take `CC(C)=C1CC[C@@H](C)CC1=O`: the Potency entry in test [1], in test [2], in test [3], in test [4], in test [5] and in test [8] was “inactive” each time. In test [7], the Potency entry is “inactive”.

On to `CC(C)CCOCCC(C)C`, for which the Potency result in [1], in test [2], in test [3], in test [4], in test [5] and in test [9] was “inactive” in each case. Moreover, the Potency entry in [8] and in [7] was “inactive” in each case.

In the case of `CN1[C@@H]2CC[C@H]1CC(OC(=O)C(CO)c1ccccc1)C2` (stereo partly specified), the Potency result in [1], in test [2], in test [4], in test [5], in test [9] and in [7] was “inactive” each time. In test [3], the Potency is 61.1 µM (active).

Turning to `Oc1cc2ccccc2cc1O`, the Potency result in test [1], in test [2], in [3], in test [4], in test [5] and in test [8] was “inactive” in each case. Further, in test [7], the Potency entry is “inactive”.

As to `CC1CCCCC1`, the Potency entry in test [1], in test [2], in test [3], in [4], in test [5] and in [9] was “inactive” each time. In addition, the Potency entry in test [8] and in test [7] was “inactive” throughout.

As to `CCO[Si](C)(C)OCC`, the Potency entry in test [1], in test [2], in [3], in [4], in test [5] and in test [9] was “inactive” each time. For the same compound, the Potency entry in [8] and in [7] was “inactive” throughout.

Turning to `CC1=C(/C=C/C(C)=C/C=C/C(C)=C\C=O)C(C)(C)CCC1`, the Potency entry in test [1], in test [2], in [3], in test [4], in test [5] and in test [10] was “inactive” in each case. Further, the Potency entry in test [6], in test [8] and in test [7] was “inactive” each time.

Consider `CC(C)(c1cc(Br)c(OCCO)c(Br)c1)c1cc(Br)c(OCCO)c(Br)c1`, for which the Potency was 5.33 µM (active) in test [1] and 29.9 µM (active) in [2]. The Potency entry in [4], in test [5] and in test [9] was “inactive” throughout.

For the compound `O=C1NC2CCCCN2C12CCN(CCCN1c3ccccc3CCc3ccc(Cl)cc31)CC2` (stereo unspecified), the Potency in test [1] was 26.6 µM (active); in [2], 26.6 µM (active); in test [3], 23.7 µM (active); in [7], 29.8 µM (active). For the same compound, the Potency entry in [4], in test [10] and in [6] was “inactive” in each case.

For the compound `C=CC(=O)OCCOCC(CC)(COCCOC(=O)C=C)COCCOC(=O)C=C`, the Potency in test [1] is 28.4 µM (active); in [2] it was 63.7 µM (active); in test [3], 63.7 µM (active). For the same compound, the Potency result in test [4], in [5] and in test [7] was “inactive” throughout.

On to `Cc1cnccn1`, for which the Potency result in test [1], in test [2], in test [3], in test [4], in test [5] and in test [10] was “inactive” throughout. For the same compound, the Potency result in [6] and in test [7] was “inactive” throughout.

For the compound `CN1CCN(C2Cc3ccccc3Sc3ccc(Cl)cc32)CC1` (stereo unspecified), the Potency in test [1] was 26.6 µM (active); in [2], 29.8 µM (active); in test [3], 29.8 µM (active); in test [8], 26.6 µM (active). Further, the Potency result in test [5], in test [9], in [10] and in [6] was “inactive” in each case.

Take `CCCCOCC`: the Potency result in [1], in [2], in test [3], in test [4], in test [5] and in [9] was “inactive” in each case. Further, the Potency entry in test [8] and in test [7] was “inactive” in each case.

Consider `CCCCCCCCCCCCCc1ccccc1`, for which the Potency result in test [1], in test [2], in [3], in test [4], in [5] and in [9] was “inactive” in each case. For the same compound, the Potency result in test [8] and in [7] was “inactive” in each case.

Turning to `C=CC(=O)OCCN(CC)CC`, the Potency entry in test [1], in test [2], in test [3], in test [4], in [5] and in [9] was “inactive” throughout. Moreover, the Potency result in test [8] and in [7] was “inactive” in each case.
